Our source for the inhibition values is PubChem BioAssay AID1626 (SRMLSC, 2009).

The structures appear in SMILES notation. Out of some 220,000 compounds screened, about 2,000 (0.91%) were called active. Roughly 2% stayed inconclusive and do not appear here. Only a sample is shown. Measured potencies and affinities stand elsewhere. Unmarked numbers belong to inactive results. Rule as the data show it: inconclusive = inhibition above about 80% without an active follow-up result; inactive = below that; test concentration not stated here.

The nature of the test: M. tuberculosis H37Rv growth inhibitors, H37Rv strain (AID 1626).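 Also: bacteria incubated seven days before Alamar blue readout; 0% = bacteria only wells and 100% = bacteria with antibiotic wells.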 The conditions noted are these: active compounds read high, concentration not given here.
`Cc1nc(C(=O)Nc2ccc(F)cc2)nn1-c1ccc([N+](=O)[O-])cc1`: the inhibition (in general, the change of the read-out against control, counted positive when it falls) was -5.91%. In the case of `CCC1(C)Cc2ccccc2C(Nc2c(C)n(C)n(-c3ccccc3)c2=O)=N1` (stereo not given), the inhibition was -6.85%. As to `Cc1nc(-c2cccc(NC(=O)C3CCCCC3)c2)cs1`, the inhibition was -1.02%. For the compound `COc1ccccc1Nc1nc(-c2ccc3c(c2)NC(=O)CO3)cs1`, the inhibition was -3.16%. As for `COc1cccc(-c2nc(-c3ccc4c(c3)NC(=O)CO4)cs2)c1`, the inhibition was 22.4%. In the case of `CCC(C(=O)Nc1cc(Cl)c(OC)cc1OC)c1ccccc1` (stereo not given), the inhibition was -3.66%.

On to `CC(=O)OC(C(=O)Nc1ccccc1)C(C)S(=O)(=O)c1ccccc1` (stereo not given), for which the inhibition was -4.23%. Under `O=C(Nc1ccccc1Cl)O/N=C/c1ccncc1` stands -1.05%. As for `CC(C)C(=O)Nc1ccc(C(=O)NNC(=O)NC2CCCCC2)cc1`, the figure is -3.11%; as for `COc1cccc(NC2c3ccccc3C(=O)N2Cc2ccccc2Cl)c1` (stereo not given), 8.87%.

Take `O=C(COC(=O)c1ccc2ccccc2n1)c1ccc(F)cc1`: the inhibition was -7.45%. Under `O=C(OCc1ccc([N+](=O)[O-])cc1)c1ccc2ccccc2n1` stands 40.4%; under `O=C(CSc1nc2ccccc2s1)N1c2ccccc2Sc2ccccc21`, 1.29%; under `O=C(O)CSc1nc2ccccc2[nH]1`, -9.58%.

Take `COc1ccc(NC(=O)COC(=O)c2cc(SC)ccc2Cl)c(OC)c1`: the inhibition is 10.1%.

With `COc1ccc(C(C)(C)C)cc1NC(=O)COC(=O)c1ncc(Cl)c(Cl)c1Cl`, the inhibition was -2.28%. For the compound `O=C1c2ccccc2C(=O)N1CC1CCCO1` (stereo not given), the inhibition was -1.11%. With `O=C1c2cccc3cccc(c23)C(=O)N1CC1CCCO1` (stereo not given), the inhibition is 0.46%. In the case of `O=C1c2ccc(Oc3cccc([N+](=O)[O-])c3)cc2C(=O)N1c1ccccn1`, the inhibition was -2.15%.

Consider `O=C1c2cccc3cccc(c23)C(=O)N1Cc1cccnc1`, for which the inhibition was -2.19%. As for `O=C1c2cccc3cccc(c23)C(=O)N1c1ccccn1`, the figure is 2%; as for `O=C1c2cccc3c([N+](=O)[O-])ccc(c23)C(=O)N1c1nccs1`, -1.82%; as for `Cc1ccc(N2C(=O)c3cccc4c([N+](=O)[O-])ccc(c34)C2=O)c2cccnc12`, -2.68%.

Take `O=C1c2ccc3c4c(ccc(c24)C(=O)N1Cc1cccnc1)C(=O)N(Cc1cccnc1)C3=O`: the inhibition was 7.76%. As for `CCOC(=O)c1[nH]c2cc(OC)c(OC)cc2c1NC(=O)CN1CCN(C)CC1`, the figure is -4.7%. As to `COC(=O)CS(=O)(=O)c1ccc(C)cc1`, the inhibition was -7.54%. As for `CCCOC(=O)c1c(NC(=O)CCCn2nc([N+](=O)[O-])cc2C)sc(C(=O)OC)c1C`, the figure is -6.65%. As for `CCOP(=O)(OCC)C(Nc1cc(Cl)cc(Cl)c1)c1cccc(O)c1` (stereo not given), the figure is 1.6%.

As to `CCO[C@@H]1OC(C(=O)Nc2ccccc2)=C[C@H](c2ccc(C(F)(F)F)cc2)[C@H]1CCCO`, the inhibition is 3.16%. On to `Cc1occc1-c1nnc(SCC(=O)c2c(N)n(Cc3ccccc3)c(=O)n(C)c2=O)n1C`, for which the inhibition was 4.82%.

In the case of `CCCC(=O)Nc1ccc(C(=O)NN=C(C2CC2)C2CC2)cc1`, the inhibition was -2.7%. As for `CCCCSc1nnc(CSc2nc3nc(C)cc(C)n3n2)o1`, the figure is 8.33%. As to `CCCSc1nnc(CSc2nc3nc(C)cc(C)n3n2)o1`, the inhibition was -11.4%.

Turning to `Cc1cc2nc(N)sc2cc1[N+](=O)[O-]`, the inhibition was -4.98%. As for `Oc1ccc(/C=C/c2nc(-c3ccccc3O)n(-c3ccccc3)n2)cc1`, the figure is 21.6%; as for `COc1ccc(/C=C/c2nc(-c3ccccc3O)n(-c3ccccc3)n2)cc1`, -4.12%; as for `O=C(Nc1ccc(Nc2ccncc2)cc1)c1ccc(Nc2ccnc3ccc([N+](=O)[O-])cc23)cc1`, -3.41%. As for `O=C(Nc1ccc(Nc2ccncc2)cc1)c1ccc([N+](=O)[O-])cc1`, the figure is -0.61%; as for `COc1cccc(-c2nc(N3CCN(C)CC3)c3ccccc3n2)c1O`, 10.5%.

Turning to `CN1CCN(c2nc(-c3ccccc3)nc(-c3ccccc3)c2C#N)CC1`, the inhibition is 20.2%. Under `N#Cc1c(-c2ccccc2)nc(-c2ccccc2)nc1N1CCOCC1` stands -9.91%; under `COc1ccc(-c2nc(-c3cccc(C)c3)nc(N3CCN(C)CC3)c2C#N)cc1`, 6.59%. Under `COc1ccc(-c2nc(-c3ccccc3)nc(N3CCN(C)CC3)c2C#N)cc1` stands 9.82%; under `COc1ccc(-c2nc(-c3ccccn3)nc(N3CCN(C)CC3)c2C#N)cc1`, 1.76%. For the compound `O=C(COC(=O)c1ccco1)Nc1ccccc1`, the inhibition is -8.55%. Under `CC(=O)c1sc(=S)n(-c2ccccc2)c1C` stands 7.39%. For `O=C(Cn1cnc2c(cnn2-c2ccc(F)cc2)c1=O)N1CCN(c2ccccc2F)CC1`, the inhibition is 3.88%. Take `O=S(=O)(c1ccc(-c2csc(-c3cccnc3)n2)cc1)N1CCOCC1`: the inhibition was 3.97%. As for `NC(=O)NC(=O)COC(=O)c1ccccc1OCc1ccc(F)cc1`, the figure is 4.1%; as for `CN(C)S(=O)(=O)c1cc(NC(=O)CN2CCCc3ccccc32)ccc1Cl`, -10.6%; as for `O=C(CN1CCN(S(=O)(=O)c2ccc(Cl)cc2)CC1)Nc1ccc(F)cc1F`, 6.43%. Regarding `O=C(Cc1nnc(NC(=O)Nc2ccc(Cl)cc2)s1)NCc1ccccc1`, the inhibition was -0.51%. Under `CC(=O)OCC(=O)Nc1ccc(Br)c(C)c1` stands 21.6%; under `O=C(CCN1C(=O)C2C3C=CC(C3)C2C1=O)Nc1ccc2c(c1)OCO2` (stereo not given), -1.34%; under `Cc1nc(SCC(=O)Nc2ccccn2)n[nH]1`, -3.41%. `Cc1cccc(NC(=O)CCN2C(=O)C3C4C=CC(C4)C3C2=O)c1` (stereo not given): the inhibition is 3.17%. As for `CCOc1ccc(NC(=O)Cc2ccccc2)cc1`, the inhibition is 5.27%.

Turning to `CCOC(=O)C(=O)Nc1ccc(OCc2ccccc2)cc1`, the inhibition is 12.6%. As for `O=C(CSc1ncn[nH]1)Nc1ccc(OCc2ccccc2)cc1`, the figure is 47.3%; as for `CCOCC(=O)Nc1ccc(C)c(Cl)c1`, 76.9%; as for `O=C(CSc1ncccn1)Nc1ccc2c(c1)CCC2`, 76%.

With `CCOC(=O)c1sc(=S)n(C)c1NC(=O)c1ccc(C(C)(C)C)cc1`, the inhibition was 79.7%.

In the case of `Oc1ccc(-c2nc3ccccc3s2)cc1`, the inhibition is 59.6%.

On to `CCCOc1ccc(C(CC(=O)O)NC(=O)c2ccc3c(c2)OCO3)cc1` (stereo not given), for which the inhibition is 3.69%. For `COc1ccc(-c2ocnc2C(=O)N2CCN(C(c3ccccc3)c3ccccc3)CC2)cc1`, the inhibition was -4.16%. Under `O=C(NNC(=O)C1CCCO1)c1ccccc1Cl` (stereo not given) stands -7.82%. Consider `CCN(CC)S(=O)(=O)c1ccc(-c2nnc(SCC(=O)N3c4ccccc4CC3C)n2CC)cc1` (stereo not given), for which the inhibition is 5%. Under `CCC(CC)c1nnc(NC(=O)CCCN2C(=O)c3ccccc3C2=O)s1` stands -6.94%; under `O=C(CN1CCCC1)Nc1ccc(OCc2ccccc2)cc1`, -0.61%; under `O=C(CN1CCN(c2ccccc2)CC1)Nc1ccc(OCc2ccccc2)cc1`, -8.11%. Under `COc1ccc(CNC(=O)C2Cc3ccccc3CN2C(=O)c2ccco2)cc1` (stereo not given) stands -0.615%; under `COCCNC(=O)c1ccc(CS(=O)(=O)c2ccc(C)cc2)o1`, -5.24%. Take `COC(=O)c1ccc2nc(NC(=O)CN3C(=O)CCC3=O)sc2c1`: the inhibition was -25.1%. As for `Cc1ccc(SCCNC(=O)c2ccc(C)c([N+](=O)[O-])c2)cc1`, the figure is -5.78%; as for `Cc1ccc(C(=O)NCCSC(C)(C)C)cc1`, 2.64%; as for `Cc1ccc2c(c1)-c1[nH]c(=S)ncc1CS2`, 3.39%. For `COc1ccc(-c2cc(C(F)(F)F)nc(SCC(=O)NCc3cccs3)n2)cc1OC`, the inhibition is 0.43%.

Turning to `Cc1cc(OCC(=O)N(Cc2ccco2)C2CCS(=O)(=O)C2)ccc1Cl` (stereo not given), the inhibition was -8.25%.

Regarding `O=C(COC(=O)/C=C/c1ccc(F)cc1)NCc1ccco1`, the inhibition is -4.03%. `O=C(CCCn1cc([N+](=O)[O-])cn1)NC1CCCCCC1`: the inhibition was 5.99%.

For `CS(=O)(=O)c1cccc(C(=O)NCc2ccc(F)cc2)c1`, the inhibition was 9.82%.

Regarding `Cc1nn(Cc2c(Cl)cccc2Cl)c(C)c1NC(=O)c1cnn2c(C(F)F)cc(-c3ccccc3)nc12`, the inhibition is 49.7%. As for `Cc1ccc(-c2cc(C(F)F)n3ncc(C(=O)Nc4c(C)nn(Cc5c(Cl)cccc5Cl)c4C)c3n2)cc1`, the figure is 57.7%; as for `COc1ccccc1NC(=O)CSC1=NCCN1`, -6.91%.

Turning to `C=CCN1CN(S(=O)(=O)c2cccs2)c2nc3ccccc3nc21`, the inhibition is -3.39%. For `Clc1ccccc1OCCCCn1ccnc1`, the inhibition is 2.53%. In the case of `Cc1cccc(C(C)(C)C)c1OCCn1ccnc1`, the inhibition was -11%.

As for `Cc1ccc(C)c(OCCCCCn2ccnc2)c1`, the inhibition was -10.5%. Turning to `Cc1ccccc1OCCCCCn1ccnc1`, the inhibition is 5.71%.

In the case of `COc1ccccc1NC(=O)N1CCN(CCc2ccccc2)CC1`, the inhibition is -2.85%.

For the compound `CC(=O)OCC1OC(OC(C)=O)C(NC(=O)c2cccnc2)C(OC(C)=O)C1OC(C)=O` (stereo not given), the inhibition was -0.72%. As for `CCCCN(C(=O)c1cc2ccccc2o1)c1c(N)n(CC(C)C)c(=O)[nH]c1=O`, the inhibition was 9.87%. Take `COc1ccc(-c2c(C)[nH]n3c(=O)c(Cc4ccccc4)c(C)nc23)cc1OC`: the inhibition was 38.6%. Under `Cc1[nH]n2c(=O)c3c(nc2c1-c1cccc2ccccc12)CCC3` stands -8.68%; under `COc1ccc(-c2c(C)[nH]n3c(=O)c(Cc4ccccc4)c(C)nc23)cc1`, 70.9%. As to `COc1cccc(N=Nc2c(N)[nH]n3c(=O)c4c(nc23)CCCC4)c1`, the inhibition is 19.3%. Turning to `O=c1c2c(nc3c(-c4ccccc4)c[nH]n13)CCC2`, the inhibition is 2.63%.

For `Cc1ccc(-c2[nH]n3c(=O)c4c(nc3c2C)CCCC4)cc1`, the inhibition was 5.52%. Under `O=c1c2c(nc3c(-c4ccccc4)c[nH]n13)CCCC2` stands 14.2%.

In the case of `Nc1[nH]n2c(=O)c3c(nc2c1N=Nc1ccccc1)CCCC3`, the inhibition was 79.3%.
